# According to the supplement of paper PMC6089552:
# Among all 3,200 compounds or so, about 300 (9.4%) showed activity. For the sample, actives were picked, then their nearest neighbours and some compounds at random.
# System: A673/TR/shEF
# Experiment: cell viability (LOESS-normalised, relative to median of negative controls) (log2 ratio); higher = more viable cells (less compound effect), active = hit call of the paper (over 3 MAD below the median)
# Conditions: treatment time: 72 h
# Method in brief: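 A673/TR/shEF Ewing sarcoma cells (1,500 per well, 384-well plates) were grown with or without doxycycline to induce EWS-FLI1 shRNA knockdown, starting 24 h before compounds. Library compounds at two or more concentrations, with DMSO controls, were added for three days. Cell viability was read by CellTiter-Glo luminescence on an Envision reader, then LOESS-corrected per plate, divided by the median of negative controls and log2-transformed. Hits were wells at least three median absolute deviations from the median of all screened wells.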
# [1] = 0.103 µM, library screen: screen3, EWS-FLI1 expression: high (no doxycycline)
# [2] = 0.103 µM, library screen: screen3, EWS-FLI1 expression: low (doxycycline-induced shRNA knockdown)
# [3] = 0.308 µM, library screen: screen3, EWS-FLI1 expression: high (no doxycycline)
# [4] = 0.308 µM, library screen: screen3, EWS-FLI1 expression: low (doxycycline-induced shRNA knockdown)
# [5] = 0.926 µM, library screen: screen3, EWS-FLI1 expression: high (no doxycycline)
# [6] = 0.926 µM, library screen: screen3, EWS-FLI1 expression: low (doxycycline-induced shRNA knockdown)
# [7] = 2.8 µM, library screen: screen3, EWS-FLI1 expression: high (no doxycycline)
# [8] = 2.8 µM, library screen: screen3, EWS-FLI1 expression: low (doxycycline-induced shRNA knockdown)
# [9] = 8.3 µM, library screen: screen3, EWS-FLI1 expression: high (no doxycycline)
# [10] = 8.3 µM, library screen: screen3, EWS-FLI1 expression: low (doxycycline-induced shRNA knockdown)
# [11] = 25 µM, library screen: screen3, EWS-FLI1 expression: high (no doxycycline)
# [12] = 25 µM, library screen: screen3, EWS-FLI1 expression: low (doxycycline-induced shRNA knockdown)
# [13] = 0.25 µM, library screen: screen1, EWS-FLI1 expression: high (no doxycycline)
# [14] = 0.25 µM, library screen: screen1, EWS-FLI1 expression: low (doxycycline-induced shRNA knockdown)
# [15] = 2.5 µM, library screen: screen1, EWS-FLI1 expression: high (no doxycycline)
# [16] = 2.5 µM, library screen: screen1, EWS-FLI1 expression: low (doxycycline-induced shRNA knockdown)
# [17] = 0.25 µM, library screen: screen2, EWS-FLI1 expression: high (no doxycycline)
# [18] = 0.25 µM, library screen: screen2, EWS-FLI1 expression: low (doxycycline-induced shRNA knockdown)
# [19] = 2.5 µM, library screen: screen2, EWS-FLI1 expression: high (no doxycycline)
# [20] = 2.5 µM, library screen: screen2, EWS-FLI1 expression: low (doxycycline-induced shRNA knockdown)
compound,measurement,setting,value
C[N+]1(C)C2CC(OC(=O)C(O)(c3cccs3)c3cccs3)CC1C1OC12 (stereo unspecified),cell viability (log2),[1],0.0262 (inactive)
same,cell viability (log2),[2],0.0758 (inactive)
same,cell viability (log2),[3],0.0294 (inactive)
same,cell viability (log2),[4],0.0213 (inactive)
same,cell viability (log2),[5],-0.023 (inactive)
same,cell viability (log2),[6],0.0295 (inactive)
same,cell viability (log2),[7],0.0205 (inactive)
same,cell viability (log2),[8],0.0567 (inactive)
same,cell viability (log2),[9],0.0784 (inactive)
same,cell viability (log2),[10],0.0507 (inactive)
same,cell viability (log2),[11],0.1 (inactive)
same,cell viability (log2),[12],0.116 (inactive)
COC(=O)C(C(C)=O)C(C)=O,cell viability (log2),[13],0.0323 (inactive)
same,cell viability (log2),[14],0.0334 (inactive)
same,cell viability (log2),[15],0.0258 (inactive)
same,cell viability (log2),[16],0.125 (inactive)
CC(/C=C/C=C(\C)c1cc(C(C)(C)C)cc(C(C)(C)C)c1)=C\C(=O)O,cell viability (log2),[17],0.134 (inactive)
same,cell viability (log2),[18],0.0751 (inactive)
same,cell viability (log2),[19],0.0952 (inactive)
same,cell viability (log2),[20],0.134 (inactive)
C=CCNC(=O)c1ccc(CN(c2cccc(Cl)c2)S(C)(=O)=O)cc1,cell viability (log2),[13],0.0663 (inactive)
same,cell viability (log2),[14],0.0926 (inactive)
same,cell viability (log2),[15],0.107 (inactive)
same,cell viability (log2),[16],0.133 (inactive)
C[N+](C)(C)CCC(=O)c1cccc2ccccc12,cell viability (log2),[17],-0.0772 (active)
same,cell viability (log2),[18],0.0591 (inactive)
same,cell viability (log2),[19],-0.524 (active)
same,cell viability (log2),[20],-0.0126 (inactive)
NCCC(=O)c1ccccc1N,cell viability (log2),[13],0.0986 (inactive)
same,cell viability (log2),[14],0.0335 (inactive)
same,cell viability (log2),[15],0.167 (inactive)
same,cell viability (log2),[16],0.184 (inactive)
O=C(O)c1c2ccccc2cc2ccccc12,cell viability (log2),[13],0.0833 (inactive)
same,cell viability (log2),[14],0.174 (inactive)
same,cell viability (log2),[15],0.112 (inactive)
same,cell viability (log2),[16],0.125 (inactive)
COC(=O)C[C@H]1C(C)(C)C(OC(C)=O)[C@]2(O)C=C3C(CC[C@]4(C)C3CC(=O)O[C@H]4c3ccoc3)C1(C)C2=O (stereo partly specified),cell viability (log2),[13],0.102 (inactive)
same,cell viability (log2),[14],0.114 (inactive)
same,cell viability (log2),[15],0.0649 (inactive)
same,cell viability (log2),[16],0.0874 (inactive)
C[C@H](Cc1ccccc1)Nc1ncnc2c1ncn2[C@@H]1O[C@H](CO)[C@H](O)C1O (stereo partly specified),cell viability (log2),[17],0.0269 (inactive)
same,cell viability (log2),[18],0.14 (inactive)
same,cell viability (log2),[19],0.0399 (inactive)
same,cell viability (log2),[20],0.136 (inactive)
COc1ccc(C[C@@H](N)C(=O)N[C@H]2[C@@H](O)[C@H](n3cnc4c(N(C)C)ncnc43)O[C@@H]2CO)cc1,cell viability (log2),[13],0.0185 (inactive)
same,cell viability (log2),[14],-0.00341 (inactive)
same,cell viability (log2),[15],-1.82 (active)
same,cell viability (log2),[16],-2 (active)
COc1nc(N)nc2c1ncn2[C@@H]1O[C@H](CO)[C@@H](O)[C@@H]1O,cell viability (log2),[1],-0.0331 (inactive)
same,cell viability (log2),[2],0.0967 (inactive)
same,cell viability (log2),[3],0.111 (inactive)
same,cell viability (log2),[4],0.1 (inactive)
same,cell viability (log2),[5],0.0614 (inactive)
same,cell viability (log2),[6],0.133 (inactive)
same,cell viability (log2),[7],0.0686 (inactive)
same,cell viability (log2),[8],0.0525 (inactive)
same,cell viability (log2),[9],0.0218 (inactive)
same,cell viability (log2),[10],0.0206 (inactive)
same,cell viability (log2),[11],0.0232 (inactive)
same,cell viability (log2),[12],0.121 (inactive)
CN1/C(=C(\O)Nc2ccccn2)C(=O)c2ccccc2S1(=O)=O,cell viability (log2),[1],0.0972 (inactive)
same,cell viability (log2),[2],0.122 (inactive)
same,cell viability (log2),[13],-0.035 (inactive)
same,cell viability (log2),[14],0.0628 (inactive)
same,cell viability (log2),[17],0.14 (inactive)
same,cell viability (log2),[18],0.0798 (inactive)
same,cell viability (log2),[3],0.121 (inactive)
same,cell viability (log2),[4],0.145 (inactive)
same,cell viability (log2),[5],0.194 (inactive)
same,cell viability (log2),[6],0.0843 (inactive)
same,cell viability (log2),[15],0.139 (inactive)
same,cell viability (log2),[16],0.148 (inactive)
same,cell viability (log2),[19],0.135 (inactive)
same,cell viability (log2),[20],0.0591 (inactive)
same,cell viability (log2),[7],0.173 (inactive)
same,cell viability (log2),[8],0.0997 (inactive)
same,cell viability (log2),[9],0.146 (inactive)
same,cell viability (log2),[10],0.0703 (inactive)
same,cell viability (log2),[11],0.152 (inactive)
same,cell viability (log2),[12],0.0778 (inactive)
Nc1nc(Nc2ccccc2)nc2c1ncn2C1O[C@H](CO)[C@@H](O)[C@H]1O (stereo partly specified),cell viability (log2),[17],0.161 (inactive)
same,cell viability (log2),[18],0.05 (inactive)
same,cell viability (log2),[19],0.213 (inactive)
same,cell viability (log2),[20],-0.0193 (inactive)
Nc1cccc(-c2cc3c(Oc4cccc(O)c4)ncnc3[nH]2)c1,cell viability (log2),[1],0.136 (inactive)
same,cell viability (log2),[2],0.0102 (inactive)
same,cell viability (log2),[3],0.0422 (inactive)
same,cell viability (log2),[4],0.0346 (inactive)
same,cell viability (log2),[5],0.0247 (inactive)
same,cell viability (log2),[6],0.00411 (inactive)
same,cell viability (log2),[7],-0.00369 (inactive)
same,cell viability (log2),[8],0.0285 (inactive)
same,cell viability (log2),[9],-0.0241 (inactive)
same,cell viability (log2),[10],0.0796 (inactive)
same,cell viability (log2),[11],-0.494 (active)
same,cell viability (log2),[12],-0.321 (active)
O=C(O)C1(O)C[C@@H](O)C(O)[C@H](O)C1 (stereo partly specified),cell viability (log2),[13],0.068 (inactive)
same,cell viability (log2),[14],-0.0312 (inactive)
same,cell viability (log2),[15],0.121 (inactive)
same,cell viability (log2),[16],-0.0156 (inactive)
CC(=O)O[C@H]1C[C@@H](OC(C)=O)C(C)(C)[C@@H]2C[C@@H](OC(C)=O)[C@]3(C)[C@H](CC[C@@]4(C)[C@H](c5ccoc5)OC(=O)[C@H]5O[C@@]534)[C@@]12C,cell viability (log2),[13],-0.0343 (inactive)
same,cell viability (log2),[14],0.0186 (inactive)
same,cell viability (log2),[15],0.075 (inactive)
same,cell viability (log2),[16],0.143 (inactive)
N#CC(C#N)=C(N)/C(C#N)=C/c1cc(O)c(O)c(O)c1,cell viability (log2),"0.025 µM, library screen: screen1, EWS-FLI1 expression: high (no doxycycline)",0.289
same,cell viability (log2),"0.025 µM, library screen: screen1, EWS-FLI1 expression: low (doxycycline-induced shRNA knockdown)",-0.0659 (inactive)
same,cell viability (log2),[13],0.296
same,cell viability (log2),[14],-0.0126 (inactive)
same,cell viability (log2),[17],0.21 (inactive)
same,cell viability (log2),[18],0.0773 (inactive)
same,cell viability (log2),[15],-0.312 (active)
same,cell viability (log2),[16],0.0388 (inactive)
same,cell viability (log2),[19],0.23 (inactive)
same,cell viability (log2),[20],0.0527 (inactive)
same,cell viability (log2),"25 µM, library screen: screen1, EWS-FLI1 expression: high (no doxycycline)",-0.175 (active)
same,cell viability (log2),"25 µM, library screen: screen1, EWS-FLI1 expression: low (doxycycline-induced shRNA knockdown)",0.0813 (inactive)
